According to PubChem BioAssay (NCI):
This is part of a sample that, as a whole, favours compounds with a hit. Of some 83,000 tested, about 20% had one in any assay.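 Cells were grown in 96-well plates and exposed to the test compound at a single concentration for 48 hours; results are reported as percent growth, with values below 10 considered active.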 Activity calls are given as the source filed them.

How the values were obtained:
Assay in all cases: NCI-60 one-dose screen, 48 h (100 = growth as untreated, 0 = no growth, -100 = all killed)
Settings in all cases: 10 µM unless noted
[1] = system: SK-MEL-2 melanoma
[2] = system: EKVX NSCLC
[3] = system: SN12C renal
[4] = system: UO-31 renal
[5] = system: TK-10 renal
[6] = system: A498 renal
[7] = system: CCRF-CEM leukemia
[8] = system: MOLT-4 leukemia
[9] = system: CAKI-1 renal
[10] = system: ACHN renal

Measured: growth

Cn1cc(-c2csc(-c3cn(CCN)c4ccc(Br)cc34)n2)c2cccnc21
inactive: [1] 110% | [2] 74.9% | [3] 68.9% | [4] 61.4% | [5] 116% | [6] 83.9% | [7] 39.8% | [8] 13.5%

CCN1CCN(C(=O)[C@@]2(C)CC[C@]3(C)CC[C@]4(C)C(=CC(=O)[C@@H]5[C@@]6(C)CC[C@H](OC7C[C@@H](O)[C@@H](O)C(C)O7)C(C)(C)[C@@H]6CC[C@]54C)[C@@H]3C2)CC1 (some centres not stated)
inactive: [1] 105% | [2] 80.4% | [5] 136% | [9] 89.4% | [6] 95.5%
active: [3] -64.7% | [4] -80.8% | [7] 0.503% | [8] 0.754%

CC(=O)OC[C@]12CC[C@@H](/C(C)=N/O)[C@@H]1[C@H]1CC[C@@H]3[C@@]4(C)CCCNC(C)(C)[C@@H]4CC[C@@]3(C)[C@]1(C)CC2
inactive: [1] 94.5% | [2] 84.6% | [3] 75.3% | [4] 61.2% | [10] 88% | [9] 36.7% | [6] 59.3% | [7] 52.1% | [8] 35.6%

Nc1c2c(nc3ccc(Cl)cc13)CC(c1ccccc1)CC2=O (configuration not stated)
inactive: [1] 59% | [2] 40.3% | [3] 61.3% | [4] 57.8% | [10] 47.9% | [9] 44.5% | [6] 49.3% | [7] 43.9% | [8] 51%

O=C(NCN1C(=O)c2cccc3cccc(c23)C1=O)N1CCC(Cc2ccccc2)CC1
active: [6] -36%
inactive: [1] 103% | [2] 93.4% | [3] 99.2% | [4] 72.2% | [5] 98% | [9] 82.9% | [7] 79.9% | [8] 84.7%

CN1CCN(CC#CCn2c3c(c4ccccc42)C[C@]2(C)[C@H]4CC[C@@H]5[C@H]6[C@H]7OC(=O)[C@@]6(CCC7(C)C)CC[C@@]5(C)[C@]4(C)CC[C@H]2C3(C)C)CC1
active: [7] -0.753%
inactive: [1] 118% | [2] 99.2% | [3] 52.8% | [4] 67.2% | [5] 161% | [9] 52.4% | [6] 71.6% | [8] 41.6%

Cc1ccnc2c(OCc3ccccc3)cccc12
inactive: [1] 105% | [2] 78.6% | [3] 88.8% | [4] 64.3% | [5] 102% | [9] 86.1% | [6] 90.3% | [7] 108% | [8] 98%

CN1CCN(c2ccc3nc(-c4[nH]ncc4Nc4ncnc5c4OCCCN5)[nH]c3c2)CC1
active: [1] -56.1% | [2] -59.6% | [3] -59.5% | [4] -77.3% | [10] -98.4% | [9] -86.2% | [6] -95.7% | [7] -25.7% | [8] -22.5%

Brc1ccc2[nH]cc(-c3nc(-c4c[nH]c5ncccc45)cs3)c2c1
inactive: [1] 36.3% | [2] 43.9% | [3] 49.8% | [4] 19.2% | [5] 30.1% | [7] 29.7% | [8] 18.4%
active: [9] 7.49%

Oc1cccc2ccc(N/N=C/c3cc(CN4CCCCC4)c(O)c4ncccc34)nc12
active: [1] -4.78% | [4] -19% | [9] 6.88% | [8] 7.17%
inactive: [2] 20% | [3] 17.6% | [5] 32.5% | [6] 38.9% | [7] 10.7%

COc1ccc(-c2nc(Nc3ccc(-c4nc5ccccc5[nH]4)cc3)nc(N3CCOCC3)n2)cc1
inactive: [3] 40.8% | [5] 43.9%
active: [1] -19.2% | [2] 7.91% | [4] -43.5% | [9] -56.6% | [6] -32.1% | [7] -1.84% | [8] 1.78%

Cc1ccc(S(=O)(=O)Nc2ccc(-c3cc(-c4cccc(F)c4)c(C#N)c(=O)[nH]3)cc2)cc1
inactive: [1] 112% | [2] 83.4% | [3] 83.7% | [4] 68.6% | [10] 91.3% | [9] 60.2% | [6] 85.2% | [7] 68.4% | [8] 76.9%

Cn1c2c(c3ccc(Cl)cc31)-n1cccc1C2=O
inactive: [1] 84.6% | [2] 86.4% | [3] 74.5% | [4] 57.5% | [10] 78.2% | [9] 83.2% | [6] 89.6% | [7] 85.7% | [8] 64.2%

Fc1ccc2[nH]cc(-c3nc(-c4c[nH]c5ncccc45)cs3)c2c1
inactive: [1] 52.9% | [2] 37.2% | [3] 49.3% | [4] 41.8% | [5] 52.2% | [9] 18.6% | [6] 33.5% | [7] 18.7%
active: [8] 2.93%

O=C(N/N=C/c1ccccc1SSc1ccccc1/C=N/NC(=O)c1ccccc1)c1ccccc1
inactive: [1] 24.8% | [2] 25.8% | [3] 43.4% | [4] 18.6% | [5] 31.8% | [6] 75.8% | [7] 16% | [8] 10.8%

Cc1ccc(-c2nn(Cc3cn(-c4cc(C)nc5ccccc45)nn3)c3ncnc(N)c23)cc1
inactive: [1] 76.2% | [2] 57.3% | [3] 31.1% | [4] 17.6% | [5] 31.8% | [9] 20.8% | [7] 63.1% | [8] 49.9%
active: [6] -2.48%

COc1cc(-c2c(C#N)c(-c3cccs3)nc3c2c(-c2ccccc2)nn3-c2ccccc2)ccc1O
inactive: [1] 81% | [2] 79.9% | [3] 89.2% | [4] 89.1% | [5] 101% | [9] 66.6% | [6] 106% | [7] 83.2% | [8] 59.9%

Cn1cc(-c2nc(-c3c[nH]c4ncccc34)cs2)c2ccccc21
inactive: [1] 87% | [2] 22.7% | [3] 90% | [4] 62.4% | [5] 56.9% | [9] 79.1% | [6] 81.5% | [7] 75.5% | [8] 77.8%

N#CC1=C(N)Oc2c(c(N)nn2-c2ccccc2)C1c1ccc(Cl)cc1Cl (configuration not stated)
inactive: [1] 101% | [2] 91.2% | [3] 99.5% | [4] 73.8% | [5] 123% | [9] 90.1% | [6] 90.7% | [7] 95.6% | [8] 88.3%

COc1ccc(C2NC(=O)Nc3ccccc32)c(OC)c1 (configuration not stated)
inactive: [1] 102% | [2] 97% | [3] 95.3% | [4] 78.3% | [5] 95.5% | [9] 93% | [6] 105% | [7] 101% | [8] 95.5%

COC(=O)[C@]12CC[C@@H](C(C)=O)[C@@H]1[C@H]1CC[C@@H]3[C@@]4(C)C/C(=C/c5cccnc5)C(=O)C(C)(C)[C@@H]4CC[C@@]3(C)[C@]1(C)CC2
inactive: [1] 68.1% | [2] 85.8% | [3] 57.7% | [4] 56.6% | [10] 32.5% | [9] 51% | [6] 80.6%
active: [7] 7.57% | [8] 5.47%

O=C(O)c1cccc2c1C(=O)N(c1ccc3c(c1)Cc1ccccc1-3)C2=O
inactive: [1] 99% | [2] 111% | [3] 111% | [4] 85.6% | [5] 100% | [9] 109% | [6] 104% | [7] 104% | [8] 101%

CC(=O)OCCCCCCn1c2ccccc2c2c3c(c4c5ccccc5n(C)c4c21)C(=O)N(O)C3=O
inactive: [1] 84.6% | [2] 98.6% | [3] 70% | [4] 50% | [5] 80.6% | [6] 52.9% | [7] 34.3% | [8] 10.9%
active: [9] 4.21%

CCOC(=O)N1CCN(CCCCOc2ccc(C(C)(C)CC)cc2)CC1
inactive: [1] 95.8% | [2] 99.1% | [3] 95.7% | [4] 83.1% | [10] 97.3% | [9] 85.8% | [6] 108% | [7] 73% | [8] 67.2%

O=C(CCCCCn1c2ccccc2c2c3c(c4c5ccccc5[nH]c4c21)C(=O)N(O)C3=O)N1CCOCC1
active: [9] -22.9% | [7] 5.19% | [8] -14.9%
inactive: [1] 72.5% | [2] 77.7% | [3] 57.1% | [4] 29.6% | [5] 70.7% | [6] 26.9%

Cc1cc(N2CCN(C)CC2)nc(N(CCNc2ccnc3cc(Cl)ccc23)Cc2ccco2)n1
inactive: [1] 55.8% | [2] 57.2% | [3] 58.3% | [4] 54.8% | [10] 54.5% | [7] 14.1% | [8] 28.8%

C#Cc1cccc(NC(=O)C2CCCN(C(=O)CCl)C2)c1 (configuration not stated)
active: [4] -56.7% [8.25 µM] | [10] -96.3% [8.25 µM] | [7] -25.9% [8.25 µM] | [8] -7.04% [8.25 µM]
inactive: [1] 75.7% [8.25 µM] | [2] 95.7% [8.25 µM] | [5] 98.9% [8.25 µM] | [9] 33.8% [8.25 µM] | [6] 99.2% [8.25 µM]

CNC(=O)c1cc(Oc2ccc3nc(NC(=O)Nc4ccc(Cl)cc4)sc3c2)ccn1
inactive: [1] 81.1% | [2] 53.8% | [3] 62.3% | [4] 62.5% | [10] 64.9% | [9] 94.7% | [6] 117% | [7] 83.2% | [8] 85.4%
